# Screens as filed in PubChem BioAssay.
# AHR act – activators of human aryl hydrocarbon receptor; P35869; AHR-responsive luciferase reporter cells, luminescence; actives 2.5% (n = 320,000); activation, % at 5 µM; in the data active means activation above about 47%;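 further: 0% = vehicle wells and 100% = reference agonist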
# NTR1 agonist – activates human neurotensin receptor 1 | P30989 | NTR1-U2OS beta-arrestin-GFP spot imaging, agonist mode | activation, % at 20 µM | actives 0.17% (n = 330,000);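 active means activation at or above 40% of the spot to cytoplasm intensity ratio, with at least 20 cells analyzed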;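 further: 0% = DMSO without peptide and 100% = 100 nM NTR1 peptide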
# A3A deaminase – blocks human APOBEC3A ssDNA deamination. inhibition, % at 20 µM. recombinant A3A, FAM/TAMRA ssDNA deamination fluorescence. actives 0.41% (n = 330,000);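 active means at least 40% inhibition at 20 µM here, with at most 30% in a related deaminase screen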;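 further: plate controls were A3A with DMSO for no effect and wells lacking A3A enzyme for full effect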
# A3G deaminase – inhibitors of human APOBEC3G DNA deaminase | recombinant A3G, ssDNA deamination FAM/TAMRA fluorescence | Q9HC16 | actives 0.28% (n = 330,000) | inhibition, % at 20 µM;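 active means inhibition of at least 40% at 20 µM, with no more than 30% in the related APOBEC3A deaminase screen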;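 further: plate controls were DMSO wells with A3G for no effect and wells lacking A3G enzyme for full effect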
# * marks the source's active call; other numbers are inactive results; · = not tested or not shown. Only some compounds are listed: those with a hit (about 3.2% of all), similar ones and a draw of the others.
SMILES,AHR act,NTR1 agonist,A3A deaminase,A3G deaminase
COc1ccccc1NC(=O)COc1ccccc1C(=O)Nc1ccccc1,29,3,2,-4
O=C(Nc1ccccc1)c1nc[nH]c1C(=O)NCCCCNC(=O)c1[nH]cnc1C(=O)Nc1ccccc1,19,7,4,1
COc1ccc(C(=O)Nc2nc(C)c3cc4c(cc3n2)OCO4)cc1,39,-1,-4,-9
COc1cccc(CSc2nc3ccncc3[nH]2)c1,28,0,0,-1
Cc1ccsc1/C=C1\SC(N)=NC1=O,7,0,-6,-9
Cc1onc(-c2ccccc2Cl)c1C(=O)OCC(=O)Nc1ccc2c(c1)OCO2,56*,-2,-1,-6
Cc1ccc(NC(=O)CSc2nc3c([nH]c4ccccc43)c(=O)n2C)cc1,60*,20,-4,-7
O=C(Nc1cccs1)Nc1ccccc1Br,57*,0,-2,-4
Cc1cc(C(=O)NC(=S)Nc2ccccc2N2CCOCC2)ccc1[N+](=O)[O-],12,4,1,-1
C/C(=N\NC(=O)CNc1cccc(C(F)(F)F)c1)c1cccc(Br)c1,75*,10,-2,-6
Cc1ncc(CO)c2cc(C(=O)Nc3ccccc3Cl)c(=Nc3cccc(C(N)=O)c3)oc12,7,11,-4,-6
CC(/C=N/Nc1ncc(C)c(=O)[nH]1)=C\c1ccccc1,61*,0,-3,-7
COc1ccc(NC(=O)c2nnn(CC(=O)Nc3ccc4c(c3)OCO4)c2N)cc1OC,6,0,2,-3
Cc1cc(C)nc(/N=C(\N)Nc2cccc([N+](=O)[O-])c2)n1,52*,0,-1,-3
COc1ccccc1OCc1nc(C#N)c(N2CCCC2)o1,65*,-2,3,-7
CC1CC(OC(=O)CN2CCCCC2)CC(C)(C)C1 (stereo not drawn),-1,-1,-1,0
COc1cc2c(cc1NC(=O)C(C)OC(=O)C1CC(=O)N(Cc3ccco3)C1)oc1ccccc12 (stereo not drawn),54*,7,-15,-8
COc1ccccc1/C=C/C(=O)NNC(=O)c1cccs1,21,0,2,5
C/C(=N\Nc1nc(Cl)c(Cl)cc1Cl)c1ccc(S(=O)(=O)NCc2ccco2)cc1,49*,10,0,-4
Cc1ccc(NC(=O)CSc2nc3sc(C)cc3c(=O)n2C)cc1,5,0,-2,-7
O=C1CC(=O)Nc2cc(S(=O)(=O)N3CCN(c4ccc([N+](=O)[O-])cc4)CC3)ccc2N1,0,2,13,0
N/C(=N\OC(=O)Cc1ccc(-c2ccccc2)cc1)c1ccncc1,0,1,0,1
COC(=O)N/N=C/c1cc(Cl)cc(Cl)c1OCc1ccc(F)cc1,55*,0,-7,-9
c1ccc2c(c1)[nH]c1c3ccccc3sc21,39,4,-6,-6
CCN(C(=O)COC(=O)c1cccc(NS(=O)(=O)c2ccc(F)c(F)c2)c1)C1CCS(=O)(=O)C1 (stereo not drawn),-1,3,4,-1
SMILES,AHR act,NTR1 agonist,A3A deaminase,A3G deaminase
O=C(NCCCn1ccnc1)Nc1ccc2c(c1)OCO2,50*,-1,2,-1
O=C(N/N=C/c1ccc(-c2ccccc2[N+](=O)[O-])o1)c1cccnc1,55*,-2,2,1
C/C(O)=C(/C#N)c1nc2ccccc2[nH]1,21,2,-7,-6
Cn1c(Cn2c(=O)sc3ccccc32)nnc1SCC(=O)Nc1ccc2c(c1)OCO2,59*,-3,0,-8
Cc1cc(=O)[nH]c2c1c(C)nn2-c1ccccc1,62*,-2,-3,-2
Cc1cccc(N2CCN(C(=O)c3cc4c(=O)n(C)c5ccccc5c4n3C)CC2C)c1 (stereo not drawn),68*,10,-1,-4
Cn1c(-c2ccccc2)c(/C=N/NC(=O)c2cccnc2)c2ccccc21,59*,4,-1,0
COc1cc(OC)c2ccc(=O)oc2c1C(CC(=O)N1CCCC(C)C1)c1ccc2c(c1)OCO2 (stereo not drawn),10,0,28,1
CCCC(=O)Nc1cc(=O)n(C)c(=O)n1C,3,18,4,1
O=C(CSc1ccsc1[N+](=O)[O-])NCCc1ccccc1,48*,-2,1,2
Cc1ccc2oc(-c3cccc(NC(=O)c4ccc(Br)o4)c3C)nc2c1,32,2,-2,-4
CCOc1ccc(Cl)cc1/C=N/O,6,1,-1,-2
CC1Cc2nc(SCC(=O)NCC3CCCO3)n(-c3ccc(F)cc3)c(=O)c2S1 (stereo not drawn),0,1,3,-7
